# The whole screen tested about 2,400 compounds, of which about 40 (2%) were called active. These entries were drawn from the full list. A number with no mark means an inactive call. Rule as the data show it: active = activation above about 37%; inactive = the rest.
# Target: Trace amine-associated receptor 1 (Homo sapiens) (UniProt Q96RJ0)
# Assay: TAAR1 activation by candidate antagonists – cell-based, fluorescence, counter-screen for TAAR1 antagonist project (AID 651955);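 also: CHO cells stably expressing TAAR1 with calcium dye readout; 0% = DMSO vehicle and 100% = full agonist response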
# Details: hTAAR1 cell line, agonist mode, at 3 µM, active compounds read high
# Trace amine-associated receptor 1 (Homo sapiens), sequence (Q96RJ0 whole entry, looked up): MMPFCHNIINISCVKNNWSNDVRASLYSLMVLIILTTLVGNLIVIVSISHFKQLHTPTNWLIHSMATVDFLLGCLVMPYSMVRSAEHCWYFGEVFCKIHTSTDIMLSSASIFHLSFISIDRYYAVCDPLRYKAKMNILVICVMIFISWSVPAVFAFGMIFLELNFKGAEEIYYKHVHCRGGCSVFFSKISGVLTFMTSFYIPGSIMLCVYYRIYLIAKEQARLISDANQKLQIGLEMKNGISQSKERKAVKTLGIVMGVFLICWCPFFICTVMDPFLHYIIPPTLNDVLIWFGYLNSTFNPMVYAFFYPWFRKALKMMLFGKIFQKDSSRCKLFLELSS
row,Structure (SMILES),activation [%]
1,CC(=O)n1cc([C@H]2C=C(C(=O)N3CCOCC3)O[C@@H](OCc3ccc(CO)cc3)C2)c2ccccc21,9.37
2,Cc1cccc(NC(=O)c2ccc(COc3ccccc3[N+](=O)[O-])o2)n1,1.12
3,Cc1cccc(NC(=O)c2nc[nH]c2C(=O)NCC(=O)OCc2ccccc2)c1,3.94
4,O=S(=O)(c1cccs1)N1CCCc2nc(-c3ccc(Br)cc3)ccc21,0.43
5,CCN1CCc2c(C#N)c(NCc3ccccc3)nc(NCCO)c2C1,8.1
6,COc1ccc(OC)c2[nH]c(=O)c(CCNC(=O)C(=O)c3c[nH]c4ccccc34)cc12,10.8
7,COc1ccc(NC(=O)c2cc(-c3ccc(C)o3)nc3ccccc23)cc1,6.61
8,C[C@H](NC(=O)c1nc[nH]c1C(=O)NCC(=O)OC(C)(C)C)C(=O)OCc1ccccc1,11.1
9,CCN=C1SC(CC(=O)Nc2ccc(C)cc2)C(=O)N1CC (configuration not stated),12.6
10,O=C(CN1CCCSc2ccccc21)N1CCN(S(=O)(=O)c2cccc(F)c2)CC1,6.06
11,CCOc1ccc(NC(=O)N2CC=C(n3c(=O)[nH]c4ccccc43)CC2)cc1,6.44
12,COc1ccc(C2=NOC(Cn3nc(C(=O)NCc4ccc5c(c4)OCO5)cc3-c3ccccc3)C2)cc1 (configuration not stated),6.17
13,COc1ccc(S(=O)(=O)N(CC(=O)NCc2ccco2)c2ccc(F)cc2)cc1,7.31
14,Cc1ccc(C)c(N2CCN(C(=O)CCCCCn3c(=S)[nH]c4ccc(N5CCOCC5)cc4c3=O)CC2)c1,6.46
15,COc1cc(OC)cc(C(=O)OCC(=O)Nc2sccc2C(N)=O)c1,16.7
16,Cc1ccc(SCc2c(C(=O)N/N=C/c3cccnc3)nnn2-c2nonc2N)cc1,17.1
17,CSc1ncnc2c1ncn2CC(=O)C1CCC2C3CCC4=CC(=O)CCC4(C)C3CCC12C (configuration not stated),15.2
18,O=C(NCCN1CCOCC1)c1ccc(/C=C2\Sc3ccccc3N(Cc3ccc(F)cc3)C2=O)cc1,12.4
19,C[C@@H]1CN([C@@H](C)CO)S(=O)(=O)c2ccc(C#Cc3cccc(F)c3)cc2O[C@H]1CN(C)S(=O)(=O)c1cn(C)cn1,9.74
20,O=S1(=O)c2c(cccc2N2CCCCC2)O[C@H](COCc2ccccc2)CN1C1CC1,0.58
21,COC(=O)Cc1nnn2c1[C@H](C)[C@H](c1ccccc1[N+](=O)[O-])OCC2,1.8
22,COc1ccc(-c2cc(C(=O)N(C)CC(=O)Nc3ccccc3Cl)c3ccccc3n2)cc1OC,6.79
23,C=CCn1c(SCc2cccc(F)c2)nc2cc(C(=O)N3CCC(C(N)=O)CC3)ccc2c1=O,9
24,CSCCC(NC(=O)COc1ccccc1)C(=O)OCCOc1ccc(Br)cc1 (configuration not stated),4.8
25,O=C(O)c1ccc(NC(=O)c2cn(-c3ccccc3)nc2-c2ccc(Cl)cc2)cc1,-1.05
26,C[C@H](O)[C@@H]1C(=O)N2CCc3c([nH]c4c(-c5ccc6c(c5)OCO6)cccc34)[C@@H]2C[C@@H]1N(C)C(=O)c1ccco1,7.7

row,Structure (SMILES),activation [%]
1,O=C(NCCN1CCOCC1)c1ccccc1N1C(=O)[C@@H]2Cc3c([nH]c4ccccc34)C(c3cccc(Cl)c3)N2C1=O (some centres not stated),5.75
2,COc1ccc(C(=O)Nc2ccccc2C(=O)N/N=C/c2ccc(O)c(OC)c2)cc1,8.37
3,COc1ccc(CN(C)C(=O)c2cc(-c3ccc(C)cc3C)nc3ccccc23)c(OC)c1OC,12.2
4,COc1ccc(-c2cc(C(=O)N(C)Cc3ccccc3)c3ccccc3n2)cc1,1.41
5,Cc1cc(C(C)(C)C)oc1C(=O)N(CC(=O)NC1CCCC1)Cc1ccc(Cl)cc1,34.2
6,O=C(Oc1ccc(-c2nnco2)cc1)c1ccc(F)c(S(=O)(=O)N2CCOCC2)c1,14.6
7,O=C1c2ccccc2C(=O)N1CCC#Cc1ccc2cc(C3(O)CCCCC3)oc(=O)c2c1,10.5
8,NNC(=O)CNC(c1ccccc1)c1cc(Cl)ccc1NC(=O)c1ccccc1 (configuration not stated),8.83
9,COc1ccc(C(=O)Nc2cccc(NC(=O)c3ccc(OC)cc3OC)n2)c(OC)c1,6.39
10,O=C(NCc1ccc2c(c1)OCO2)c1c(-c2ccsc2)sc2ccccc12,-1.93
11,CCOc1cc(/C=N/NC(=O)c2cc(-c3ccccc3)nc3ccccc23)ccc1O,15.8
12,CCC(=O)Oc1cccc(C(=O)Nc2ccc(-c3nnc(-c4ccco4)o3)cc2)c1,3.83
13,Oc1ccccc1N1CCN(c2ncnc3sc(-c4ccccc4)cc23)CC1,2.9
14,Cc1ccc2cccc(OCCCOc3ccccc3CO)c2n1,11.3
15,Clc1ccc(Nc2ncnc3c2nnn3Cc2ccccc2)cc1,6.12
16,CN(c1ccccc1)S(=O)(=O)c1cc(C(=O)Nc2nc3ccccc3[nH]2)ccc1Cl,4.12
17,Cc1ccc2c(c1)N(CC(=O)NCCc1ccc(Cl)cc1)C(=O)c1cccnc1O2,5.11
18,COc1ccc(CCNC(=O)c2ccc(CS(=O)(=O)c3ccc(Br)cc3)o2)cc1OC,12.3
19,N#Cc1cccc(NC(=O)COC(=O)c2ccccc2C(=O)c2ccc(Cl)c([N+](=O)[O-])c2)c1,3.29
20,COc1ccc(S(=O)(=O)N2CCCC(C(=O)Nc3ccc(NC(=O)c4ccccn4)cc3)C2)cc1 (configuration not stated),11
21,C=CCc1cc(S(=O)(=O)c2ccc(O)c(CC=C)c2)ccc1O,9.65
22,Cc1ccc(-n2c(C)cc(/C=N\NC(=O)CC(=O)NC(C)C)c2C)cc1,16.1
23,O=C(COC(=O)c1ccccc1SCC(=O)N1CCCC1)Nc1ccccc1OC(F)F,7.54
24,COC(=O)C1=C(C)N(Cc2ccc(F)cc2)C(=S)NC1c1cccc(Cl)c1 (configuration not stated),3.48
25,CC(C)(C)OC(=O)NCCCCCNC(=O)c1nc[nH]c1C(=O)NCc1ccccc1,7.66
26,COc1ccc(N(CC(=O)N/N=C/c2cccs2)S(=O)(=O)c2ccc(OC)c(OC)c2)cc1,11.5

# Source: PubChem BioAssay AID651955 (The Scripps Research Institute Molecular Screening Center, 2012)
